About 83,000 compounds went through this panel and 20% of them were active in at least one assay; those are over-represented in the sample as a whole.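 Cells were grown in 96-well plates and exposed to the test compound at a single concentration for 48 hours; results are reported as percent growth, with values below 10 considered active.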 Unmarked numbers belong to inactive results. The source made the active and inactive calls.
Columns and labels:
Experiment in all cases: NCI-60 one-dose screen, 48 h (100 = growth as untreated, 0 = no growth, -100 = all killed)
Conditions in all cases: 10 µM unless noted
HCT-15 colon = system: HCT-15 colon
HT29 colon = system: HT29 colon
SNB-75 CNS = system: SNB-75 CNS
SNB-19 CNS = system: SNB-19 CNS
U251 CNS = system: U251 CNS
PC-3 prostate = system: PC-3 prostate
SK-MEL-5 melanoma = system: SK-MEL-5 melanoma
UACC-62 melanoma = system: UACC-62 melanoma
SK-MEL-28 melanoma = system: SK-MEL-28 melanoma

Row | SMILES | growth (HCT-15 colon) | growth (HT29 colon) | growth (SNB-75 CNS) | growth (SNB-19 CNS) | growth (U251 CNS) | growth (PC-3 prostate) | growth (SK-MEL-5 melanoma) | growth (UACC-62 melanoma) | growth (SK-MEL-28 melanoma)
1 | CCN1C(=O)/C(=N\N=C(/C)c2ccc3c(c2)Nc2ccccc2S3)c2cc(Cl)ccc21 | 46.7% | 71.6% | 76% | 64.4% | 73.7% | 40.5% | 7.2% (active) | 32.7% | 47.2%
2 | NC(=S)Nc1cccc(NC(N)=S)c1 | 95.1% | 113% | 97.6% | 88.3% | 88.8% | 102% | 91.4% | 70.5% | 104%
3 | O=C1NC(=O)c2c1c1c3cc(Br)ccc3[nH]c1c1oc3ccc(F)cc3c21 | 21.5% | 36.4% | -11.6% (active) | -16.9% (active) | -55.5% (active) | -66% (active) | 2.9% (active) | 0.264% (active) | -20.7% (active)
4 | COc1ccc(C2=NN(c3ccccc3)C(c3ccc(OC)c(OCc4ccccc4)c3)C2)cc1OC (stereo unspecified) | 83.8% | 70.5% | 90.6% | 88.1% | 92.4% | 98% | 94.1% | 81.8% | 115%
5 | Cc1ccc2c(N)c(C(=O)Nc3ccc(-c4ccccc4)cc3)sc2n1 | 58.7% | 84.3% | 53.8% | 63.5% | 85.2% | 68.5% | 20.3% | 72.2% | 85.1%
6 | COc1ccc2[nH]c(O)c(N=NC(=O)COc3ccc(NC(=O)Nc4ccccc4)cc3)c2c1 | 108% | 52.4% | 31.6% | 14.6% | -4.75% (active) | 40.5% | 69.7% | 10.1% | 8.57% (active)
7 | Cc1ccc(NC(=O)CN2CCN(c3ncnc4c3cnn4-c3ccccc3)CC2)cc1 | 50.3% | 93.8% | 103% | 85.9% | 86.5% | 65.5% | 77.6% | 69.3% | 86.5%
8 | O=c1c2ccccc2nc(-c2ccccc2)n1/N=C/c1ccc2ccccc2c1 | 13.1% | 19.9% | 65.8% | 56.8% | 31.2% | 53.4% | 38.5% | 35.8% | 61.7%
9 | O=S(=O)(Nc1cccc(-n2cnc3cc(-c4ccc(O)cc4)ccc32)c1)C1CC1 | 27.2% | 16.7% | -22.3% (active) | 37.7% | 17.6% | 40% | 12.6% | 34.5% | 43.6%
10 | COc1ccc2[nH]cc(-c3nc(N)nnc3-c3cn(C)c4ncccc34)c2c1 | 44.4% | 35.6% | 14.2% | 63.8% | 60.1% | 68.4% | 31.2% | 37.7% | 62.3%
11 | COc1cc(CNC(=O)/C=C/c2ccc3c(c2)OCO3)ccc1OCc1cn(-c2ccc([N+](=O)[O-])cc2)nn1 | 97.3% | 121% | 106% | 86.5% | 96.2% | 103% | 89.3% | 78.9% | 99.9%
12 | O=C(COc1ccc(NC(=O)Nc2ccc(Cl)c(Cl)c2)cc1)N=Nc1c(O)[nH]c2ccc(Cl)cc12 | 30.6% | -30.1% (active) | -37.6% (active) | -13.8% (active) | -84.5% (active) | -2.39% (active) | -83.8% (active) | -33.1% (active) | -81.4% (active)
13 | CN1CCc2c(sc3ncnc(N/N=C/c4ccc(Cl)cc4Cl)c23)C1 | 10.2% | -88.4% (active) | -50.4% (active) | 26.8% | 2.63% (active) | 25.3% | -89.2% (active) | -79.9% (active) | -33.1% (active)
14 | COc1ccc(NC(=O)Cn2c(O)c(N=Nc3ccc(S(N)(=O)=O)cc3)c3ccccc32)cc1 | 79% | -2.87% (active) | 59.7% | 23% | -32.5% (active) | 14.4% | 62.3% | 20.7% | 26.7%

From PubChem BioAssay (NCI)
